# Giardia killer – Small Molecules that selectively kill Giardia lamblia: qHTS | AID 540267, 2011 | activity change, % at 7.66 µM, hits read low | 340,000 tested, 0.15% active | Giardia lamblia trophozoite viability; in the data active = activity change below about -80%; inconclusive = between about -30% and that limit;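 note: parasites exposed to compound for two days anaerobically before the ATP read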
#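 ATP-content bioluminescence gauges trophozoite survival. Cells (100/well) receive compound and incubate anaerobically for 48 hrs at 37 deg C; detection reagent follows for 15-30 min at room temperature.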
# ELG1 DNA repair – qHTS screen for small molecules that inhibit ELG1-dependent DNA repair in human embryonic kidney (HEK293T) cells expressing luciferase-tagged ELG1; 330,000 tested, 2.3% active; HEK293T ELG1-luciferase reporter, luminescence, 16 h; DNA damage induced by 5-fluorouridine; Potency, µM (highest dose often 46.1 µM), inactives show top-dose activity change, negative = inhibition, actives largely listed as inhibitors; note: potency is the fitted concentration of half-maximal effect; nearly all actives have a fitted effect of over 55% in size
#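 Overnight (16 hr) co-exposure of 2,000 cells/well to 5-fluorouridine and compound at 37 °C preceded detection. Luciferase was quantified via ONE-Glo luminescence; loss of signal denotes inhibition.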
# TDP1 block – qHTS Assay for Inhibitors of Tyrosyl-DNA Phosphodiesterase (TDP1); Tyrosyl-DNA phosphodiesterase 1 (Homo sapiens), Q9NUW8; recombinant TDP1, AlphaScreen DNA substrate cleavage; 350,000 tested, 0.28% active; Potency, µM (highest dose often 130 µM), for the others: top-dose activity change, negative = inhibition, actives largely listed as inhibitors; note: potency is the fitted concentration of half-maximal effect; nearly all actives have a fitted effect of over 40% in size
# Target sequence (Q9NUW8 whole entry, looked up): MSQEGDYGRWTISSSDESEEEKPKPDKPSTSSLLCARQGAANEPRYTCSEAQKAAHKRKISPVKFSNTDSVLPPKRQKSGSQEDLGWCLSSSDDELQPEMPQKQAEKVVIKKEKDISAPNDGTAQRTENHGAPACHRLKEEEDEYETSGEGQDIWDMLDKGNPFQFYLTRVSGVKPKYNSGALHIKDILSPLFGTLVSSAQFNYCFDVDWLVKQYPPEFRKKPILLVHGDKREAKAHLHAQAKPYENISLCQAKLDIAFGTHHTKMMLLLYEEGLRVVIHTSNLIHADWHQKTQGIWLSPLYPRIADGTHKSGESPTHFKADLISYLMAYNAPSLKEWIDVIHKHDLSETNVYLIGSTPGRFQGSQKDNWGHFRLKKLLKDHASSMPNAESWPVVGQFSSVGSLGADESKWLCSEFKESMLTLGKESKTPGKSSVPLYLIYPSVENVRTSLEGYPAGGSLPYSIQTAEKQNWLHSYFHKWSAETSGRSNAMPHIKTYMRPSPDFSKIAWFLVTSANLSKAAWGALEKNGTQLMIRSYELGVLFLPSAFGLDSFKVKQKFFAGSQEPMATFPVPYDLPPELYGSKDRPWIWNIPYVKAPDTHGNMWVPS
#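 E. coli-derived human Tdp1, 1 nM final. Cpd preinc 15 min RT; substrate 15 nM final, 5 min RT; AS bead mix 10 ug/ml final, 10 min RT. Signal loss = tyrosine-FITC cleavage. No-enzyme wells = max signal.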
# DT40 TDP1 CPT – qHTS for Inhibitors of human tyrosyl-DNA phosphodiesterase 1 (TDP1): qHTS in cells in presence of CPT. chicken DT40 Tdp1-/-;hTDP1 cells + 20 nM CPT, ATP luminescence, 48 h. 420,000 tested, 12% active. Potency, µM (top dose mostly 46.2 µM), for the others: top-dose activity change, negative = growth inhibition, hits mostly inhibitors; note: potency is the fitted concentration of half-maximal effect; nearly all actives have a fitted effect of over 55% in size
#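 Cell growth measured by CellTiter-Glo luminescence after a minimum 48 h, 37 C compound exposure with 20 nM CPT in Tdp1-knockout DT40 cells stably expressing hTDP1, seeded 400/well; qHTS titration format.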
# IL1B secr inh – qHTS for Inhibitors of Inflammasome Signaling: IL-1-beta AlphaLISA Primary Screen. THP-1 LPS/ATP IL-1B secretion, AlphaLISA, 16 h; active compounds read low. activity change, % at 57.5 µM. 360,000 tested, 4.7% active. AID 743279, 2014; in the data active = activity change below about -50%; inconclusive = mostly about -30% to -49%
#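 THP-1 cells pretreated 1 hr with compounds (up to 57.5 uM final), then stimulated with LPS (250 ng/mL final) plus ATP (1.25 mM final); secreted IL-1B measured by AlphaLISA after 16 hr, decreased signal indicating inhibition.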
# DT40 TDP1 no CPT – qHTS for Inhibitors of human tyrosyl-DNA phosphodiesterase 1 (TDP1): qHTS in cells in absence of CPT. DT40 Tdp1-/- hTDP1 cells, no CPT, ATP luminescence, 48 h. Potency, µM (titrated, usually from 46.2 µM), for inactives: top-dose activity change, negative = growth inhibition, actives largely listed as inhibitors. 420,000 tested, 15% active; note: potency is the fitted concentration of half-maximal effect; nearly all actives have a fitted effect of over 55% in size
#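 Chicken DT40 Tdp1-/- cells stably complemented with human TDP1 were seeded at 400 cells/well with DMSO in place of 20 nM camptothecin. After compound pinning, cells grew at least 48 hr at 37 °C; viability read by CellTiter-Glo luminescence.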
# Numbers without * were called inactive; ? = inconclusive; · = no result shown; ! = not confirmed by another sample; [ ] = remark or other dose. Hits are enriched below; roughly 19% of the tested compounds scored in any of these assays. Unless noted, calls come from the whole dose curve; as a rule, active = well fitted curve in the direction sought with a large enough effect; inconclusive = small, poorly fitted or top-dose-only effect, or another doubt; inactive = no such curve, though single readings can be large; an effect the other way counts as inactive or inconclusive. % is set by controls: 0 for no effect and ±100 for the full control effect.
SMILES,Giardia killer,ELG1 DNA repair,TDP1 block,DT40 TDP1 CPT,IL1B secr inh,DT40 TDP1 no CPT
CCOC(=O)c1c(C)n(Cc2ccco2)c2ccc(O)cc12,25,·,·,-26%,12,2%
N#CC(O[C@@H]1OC(COC2OC(CO)C(O)C(O)[C@@H]2O)C(O)C(O)C1O)c1ccccc1 (stereo not given in full),·,·,-5%[56.1 µM],-5%,·,-1%
CN(C)c1ccc(CN2CCc3nc(N4CCN(c5ccccn5)CC4)ncc3C2)cc1,·,·,16%,21µM*,·,21µM*
C[C@]12CC[C@H](O)C[C@@H]1CC[C@H]1[C@H]3CCC(=O)[C@@]3(C)CC[C@@H]12,·,·,·,?,-25,18µM*
c1ccc(/N=C2\N=C(Nc3ccccn3)c3ccccc32)nc1,-8,·,·,0.21µM*,51,0.15µM*
CCN(CC)C1=NC(=[N+](CC)CC)c2ccccc21,-9,-11%,1%,0.65µM*,?,0.41µM*
CC1=C(O)C(=O)C=C2C1=CC=C1C2(C)CCC2(C)C3CC(C)(C(=O)O)CCC3(C)CCC12C (stereo not given),?,·,·,1.3µM*,-57*,1µM*
Cc1cc(OC(=O)N2CCCCC2)c(C(C)C)cc1[N+](C)(C)C,·,·,8%,?,·,?
Nc1cccc(Cl)c1,·,·,10%,·,·,·
C#C[C@]1(O)CCC2C3CCC4=C/C(=N/OCC(=O)NC(C)C(=O)NC(CCSC)C(=O)O)CC[C@]4(C)C3CC[C@@]21C (stereo not given in full),-1,8.2µM*,·,-12%,-25,4%
Cc1cccc(C(=O)Nc2ccc(C(=O)OCc3cc(=O)n4nc(C5CC5)sc4n3)cc2)c1,·,·,4%,?,·,?
O=C1NC(=O)C(CCc2ccncc2)(CCc2ccncc2)C(=O)N1CCc1ccccc1,12,-5%,·,-1%,13,-22%
CC1OC(OC2C(O)CC(OC3C(O)CC(OC4CCC5(C)C(CCC6C5CCC5(C)C(C7=CC(=O)OC7)C(O)CC65O)C4)OC3C)OC2C)CC(O)C1O (stereo not given),2,·,·,1.5µM*,-99*,0.82µM*
CCCNC(=O)N1[C@H]2CC[C@@H]1C(C(=O)OC)=C(c1ccc(-c3ccccc3)c(F)c1)C2,8,0%,2%,9.2µM*,?,7.3µM*
O=C(Nc1ccc(Cl)cc1)Nc1ccc(Cl)c(Cl)c1,-11,?,-3%,4.6µM*,-87*,2.9µM*
COCCNC(=O)c1ccc(N2CC3CC(C2)c2cccc(=O)n2C3)c([N+](=O)[O-])c1 (stereo not given),21,8%,-1%,-8%,3,-11%
CCOP(=O)(OCC)/C(=N/OC(=O)c1ccccc1C)C(N)=O,-1,0%,0%,?,-103*,13µM*
Cc1ccc(CN2C3CCCC2CC(NC(=S)NCc2ccccc2)C3)cc1 (stereo not given),-3,-4%,·,?,-65*,?
CCOc1ccc(CCNC(=O)c2ccc(-n3c(C)cc4c3CCCC4)cc2)cc1OCC,·,·,2%,12µM*,·,12µM*
CC(C)(O)C1C2OC(=O)C1[C@]1(O)CC3O[C@@]34C(=O)OC2[C@@]14C (stereo not given in full),·,·,10%[56.1 µM],9%,·,15%
COc1cc(C=C(C#N)C#N)cc(O)c1O,·,·,17%[56.1 µM],·,·,·
O=C(c1cc(-c2ccccc2)nc2ccccc12)N1CCC2(CC1)OCCO2,-5,-1%,2%,?,-3,?
O=C1Nc2ccccc2Oc2ccccc21,·,·,·,7%,?,10%
CC(=O)N1c2ccc(S(=O)(=O)NCC3CCC(C(=O)Nc4cc(C)cc(C)c4)CC3)cc2CC1C (stereo not given),·,·,5%,21µM*,·,16µM*
C[n+]1c(-c2ccccc2)cc(-c2ccc(Cl)cc2)cc1-c1ccccc1,3,?,0%,3.7µM*,-83*,2.1µM*
SMILES,Giardia killer,ELG1 DNA repair,TDP1 block,DT40 TDP1 CPT,IL1B secr inh,DT40 TDP1 no CPT
CC(C)CCNC(=O)Cn1c(=O)oc2cc(S(=O)(=O)N3CCc4ccccc43)ccc21,-22,?,2%,?,-1,?
C[C@@H]1CN([C@H](C)CO)C(=O)c2c(c3ccccc3n2C)-c2ccccc2CO[C@H]1CN(C)Cc1ccc(-c2ccccc2)cc1,·,·,·,18µM*,?,21µM*
Oc1cc(Cl)cc(Cl)c1,·,·,4%,·,·,·
COc1ccc(CCn2c(O)c(/C=N/N3CCOCC3)c(=O)[nH]c2=O)cc1OC,-1,18µM*,·,7%,18,-27%
COc1cccc(C(c2nnnn2-c2ccc3c(c2)OCCO3)N2CCC(n3c(=O)[nH]c4ccccc43)CC2)c1OC (stereo not given),·,·,·,2.9µM*,32,2.3µM*
Nc1nccc(-c2c(-c3ccc(F)cc3)ncn2C2CCNCC2)n1,·,·,5%,·,·,·
CCC(OC(C)=O)C(CC(C)NC)(c1ccccc1)c1ccccc1 (stereo not given),·,·,·,22µM*,·,25µM*
Cc1ccc(-c2nc3c(=O)n(C)c(=O)nc-3n(C)n2)cc1,-95*,·,3%,0.63µM*,·,0.5µM*

# High-throughput results: PubChem BioAssay, National Center for Advancing Translational Sciences (NCATS)
